Source: PubChem BioAssay (NCATS)
Values joined by “and” are separate entries in the source; they are usually repeats but may differ in a detail not shown here. Equal entries are not always repeated. Inconclusive results are not listed. Active and inactive are the calls of the source. Unless noted, calls come from the whole dose curve; as a rule, active = well fitted curve in the direction sought with a large enough effect; inconclusive = small, poorly fitted or top-dose-only effect, or another doubt; inactive = no such curve, though single readings can be large; an effect the other way counts as inactive or inconclusive.

Legend:
[1] = Cell Viability - Hek293 (AID 427;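 active = compounds whose dose-response curve shows a full or clear partial loss of cell viability, called from curve shape rather than a numeric limit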;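 note: potency is the fitted concentration of half-maximal effect; cells exposed to compound for 40 hours at 37 °C before reading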); conditions: qHTS
How it was run: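 Luminescent ATP content (CellTiter-Glo, 20 min at room temperature) was measured after a 40 hr, 37 °C compound exposure of HEK293 cells. AC50 values came from Hill-equation fits of qHTS concentration-response data normalized to DMSO and 100 uM tamoxifen.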

[2] = Cell Viability - NIH 3T3 (AID 541); conditions: NIH 3T3 cell viability, qHTS; activity change, negative = cytotoxicity: at 92.2 µM (top of the series);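 note: plate controls were DMSO alone for no effect and tamoxifen positive control for full effect; nearly all actives have a fitted effect of over 25% in size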
How it was run: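 Luminescent ATP signal (CellTiter-Glo) served as the viability read-out after NIH 3T3 cells were exposed to compounds over a concentration range for 40 hr at 37 °C. Hill-equation modelling of concentration-response data gave AC50.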

[3] = Cell Viability - HUV-EC-C (AID 542); conditions: HUV-EC-C endothelial cell viability, qHTS; series mostly up to 92.2 µM; note: % is set by controls: 0 for no effect and ±100 for the full control effect; nearly all actives have a fitted effect of over 35% in size
How it was run: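 qHTS cytotoxicity: HUV-EC-C, 1000 cells/well, 5 hr settle, compound 40 hr 37 °C, CellTiter-Glo, luminescence. AC50 via Hill equation.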

[4] = Cell Viability - H-4-II-E (AID 543); conditions: H-4-II-E rat hepatoma viability; series mostly up to 92.2 µM; note: % is set by controls: 0 for no effect and ±100 for the full control effect; nearly all actives have a fitted effect of over 35% in size
How it was run: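 Luminescent ATP signal (CellTiter-Glo) served as the viability read-out, with cytotoxicity seen as a concentration-dependent ATP drop. Cells were treated for 40 hours in complete medium. AC50 values derive from Hill-equation modelling.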

[5] = MultiTox-Fluor Cytotoxicity Assay - LYMP1-001 - Dead Cells (AID 946); conditions: LYMP1-001 lymphoblastoid cells, dead-cell protease fluorescence; series mostly up to 92.2 µM
How it was run: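 Cytotoxicity as increased dead-cell protease fluorescence (bis-AAF-R110, 485/520 nm), read 60 min after MultiTox-Fluor reagent. Human lymphoblastoid line exposed 16 h; Hill-fitted AC50, with DMSO as 0% and 15 uM tetraoctylammonium bromide as 100%.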

[6] = MultiTox-Fluor Cytotoxicity Assay - LYMP1-003 - Dead Cells (AID 961); conditions: LYMP1-003 lymphoblastoid cells, dead-cell protease fluorescence; series mostly up to 92.2 µM; note: nearly all actives have a fitted effect of over 70% in size
How it was run: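 Dead-cell protease release, detected as bis-AAF-R110 fluorescence at 485/520 nm, was measured in LYMP1-003 cells after 16 h compound treatment at 37 C. AC50 values came from Hill-modeled qHTS curves normalized to DMSO (0%) and 15 uM tetraoctylammonium bromide (100%).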

[7] = molecular target: Bile acid receptor (Homo sapiens) (UniProt Q96RI1); assay: qHTS assay for small molecule antagonists of farnesoid X receptor signaling (AID 588526; calls by dose curve; note: % is set by controls: 0 for no effect and ±100 for the full control effect); conditions: HEK293T FXR-UAS-bla, beta-lactamase ratio, antagonist mode; series mostly up to 76.7 µM
How it was run: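 Beta-lactamase reporter antagonist mode: HEK293T FXR-UAS-bla cells, titrated compound, CDCA stimulation, 16 h 37 C, CCF4 dye 2 h RT. Data normalized to CDCA 50 uM and DMSO; Hill-fit IC50.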

[8] = molecular target: Peroxisome proliferator-activated receptor delta (Homo sapiens) (UniProt Q03181); assay: qHTS assay for small molecule agonists of peroxisome proliferator-activated receptor delta signaling (AID 588534; calls by dose curve;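 note: 0% = DMSO basal wells and 100% = positive control agonist at 10 µM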); conditions: HEK293T PPARdelta-UAS-bla, beta-lactamase ratio, 18 h; series mostly up to 76.7 µM
How it was run: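 Fluorescence from CCF4 substrate cleavage by beta-lactamase reporter, read 2 hrs at RT, measured agonist activity. Compounds were tested with 18 hrs exposure at 37 C. Concentration-response data fitted to Hill equation.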

[9] = qHTS assay for small molecule antagonists of peroxisome proliferator-activated receptor delta signaling (AID 588535; active = well fitted inhibition curve with a large enough effect in the signal ratio, with a control signal flat, not every such curve was filed as active; the % refers to the signal ratio;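 for max response: cells co-treated with a PPAR-delta agonist as stimulator during compound exposure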); conditions: HEK293T PPARd-UAS-bla, beta-lactamase FRET ratio, 18 h; 460 nm channel
How it was run: (§1)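 HEK293T PPAR-delta-UAS-bla cells, 4000/well, 2% charcoal/dextran FBS; 5 h 37 C; cpd titration; 18 h 37 C; CCF4 2 h RT; FI 460/530 nm; Hill fit → IC50, efficacy.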

[10] = molecular target: Peroxisome proliferator-activated receptor delta (Homo sapiens) (UniProt Q03181); assay: as above; conditions: HEK293T PPARd-UAS-bla, beta-lactamase FRET ratio, 18 h; series mostly up to 76.7 µM
How it was run: as §1

[11] = molecular target: Peroxisome proliferator-activated receptor gamma (Homo sapiens) (UniProt P37231); assay: qHTS assay for small molecule antagonists of peroxisome proliferator-activated receptor gamma signaling (AID 588537; active = well fitted inhibition curve with a large enough effect in the signal ratio, with a control signal flat, not every such curve was filed as active; the % refers to the signal ratio;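 note: reporter cells co-stimulated with 50 nM rosiglitazone agonist during compound treatment; % of control where 0% means no effect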); conditions: HEK293 PPARg-UAS-bla, beta-lactamase ratio, antagonist mode; series mostly up to 76.8 µM
How it was run: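 Antagonist mode, beta-lactamase reporter in HEK293; charcoal/dextran FBS 1%; 3000 cells/well, 37 C 6-6.5 h; cpd titration + rosiglitazone 50 nM final, 16 h 37 C; CCF4, 2 h RT; 460/530 nm; Hill fit → IC50, efficacy.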

[12] = molecular target: Retinoic acid receptor RXR-alpha (Homo sapiens) (UniProt P19793); assay: qHTS assay for small molecule agonists of retinoid X receptor alpha signaling (AID 588544; calls by dose curve;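 note: 0% = DMSO basal wells and 100% = reference agonist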); conditions: HEK293T RXRa-UAS-bla, beta-lactamase reporter, 18 h; series mostly up to 76.7 µM
[13] = molecular target: Voltage-gated inwardly rectifying potassium channel KCNH2 (Homo sapiens) (UniProt Q12809); assay: qHTS Assay for Small Molecule Inhibitors of the Human hERG Channel Activity (AID 588834); conditions: U2OS BacMam hERG, FluxOR thallium flux fluorescence; series mostly up to 92.2 µM;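 note: top concentration of the series differs between compounds; % is set by controls: 0 for no effect and ±100 for the full control effect; lower thallium flux fluorescence means stronger hERG block; nearly all actives have a fitted effect of over 50% in size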
How it was run: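 hERG-BacMam U2OS, 2000 cells/well; 0.7X FluxOR loading 1 hr RT dark; cpd ~10 min 37 °C; stim buffer; FDSS fluorescence 2 min @ 1 s; AC50 Hill fit.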

[14] = qHTS assay for environmental chemicals that activate the Aryl hydrocarbon Receptor (AhR) signaling pathway (AID 651777); conditions: 1A2-DRE human hepatoma cells, luciferase, 24 h; activation: stronger effect = higher value; note: % of control where 0% means no effect; nearly all actives have a fitted effect of over 15% in size
How it was run: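 Human hepatoma 1A2-DRE cells, stably carrying a dioxin response element and CYP1A2 promoter driving luciferase, were exposed to compounds for 24 hr at 37 C and 5% CO2. Luciferase signal was then read after 30 min One-Glo at room temperature.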

[15] = Cellular Toxicity (caspase-3) N2a (AID 665); conditions: N2a cells, luminescence, normalized: DMSO 0%, 10 µM staurosporine 100%; at 92.2 µM (top of the series);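 note: compound exposure lasted 16 h at 37 °C before readout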
How it was run: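 N2a cells, 1500/well, 5 h settle at 37 °C; cpd 16 h, 37 °C; Caspase-Glo 3/7, 1 h RT; luminescence. Norm: DMSO = 0, 10 uM staurosporine = 100%. AC50, Hill fit.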

[16] = Cell Viability - LYMP2-007 (AID 979); conditions: LYMP2-007 lymphoblastoid cell viability; series mostly up to 92.2 µM;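 note: cells exposed to compound for 24 h before reading; 0% = DMSO only and the negative end = 92 µM tetraoctylammonium bromide; nearly all actives have a fitted effect of over 60% in size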
How it was run: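 Luminescent ATP signal (CellTiter-Glo) serves as the viability read-out after 24 hr compound treatment of lymphoblastoid cells in complete medium at 37 C. Concentration-response data were fitted to the Hill equation to give AC50 values.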

[17] = Cell Viability - LYMP2-026 (AID 989); conditions: LYMP2-026 lymphoblastoid cell viability, qHTS; series mostly up to 92.2 µM; note: % is set by controls: 0 for no effect and ±100 for the full control effect; nearly all actives have a fitted effect of over 50% in size
How it was run: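 Luminescent ATP signal (CellTiter-Glo, 30 min room temperature) measures viable lymphoblastoid cells after 24 hr compound treatment at 37 C. Decreased ATP reflects acute toxicity; AC50 values come from Hill-equation modeling.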

[18] = molecular target: Thyroid hormone receptor beta (Homo sapiens) (UniProt P10828); assay: qHTS assay for small molecule antagonists of thyroid hormone receptor beta signaling (AID 588547; active = well fitted inhibition curve with a large enough effect in the signal ratio, with a control signal flat, not every such curve was filed as active; the % refers to the signal ratio;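 note: cells stimulated with 0.4 nM T3 agonist during compound exposure; % is set by controls: 0 for no effect and ±100 for the full control effect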); conditions: TR-UAS-bla HEK293, beta-lactamase ratio, antagonist mode, 18 h
How it was run: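 Inhibition of T3-driven (0.4nM final) beta-lactamase reporter activity was measured over 0.59 nM to 92 uM compound after 18 h at 37 C. The cells were GripTite HEK293 TR-UAS-bla in charcoal/dextran-stripped serum, with CCF4 ratio read-out and IC50 from Hill fits.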

[19] = qHTS assay for small molecule disruptors of the mitochondrial membrane potential - 5 hr assay (AID 651755; calls by dose curve; note: % is set by controls: 0 for no effect and ±100 for the full control effect; nearly all actives have a fitted effect of over 40% in size); conditions: JC-1-type ratio dye; series mostly up to 92.2 µM
How it was run: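 HepG2, 2,000 cells/well, overnight attach; cpd or DMSO 5 hr, 37C/5% CO2; Mito-MPS 30 min 37C; fluor 490/535 + 540/590 nm.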

[20] = molecular target: Peroxisome proliferator-activated receptor alpha (Homo sapiens) (UniProt Q07869); assay: qHTS assay for small molecule agonists of the peroxisome proliferator-activated receptor alpha (PPARalpha) signaling pathway (AID 651778); conditions: PathHunter PPARalpha complementation, chemiluminescence, 6 h; stronger effect = higher value; note: % of control where 0% means no effect
How it was run: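 Chemiluminescence from complemented enzyme reported PPARalpha activation in cells after 6 hr of compound treatment at 37 C. The detection reagent was incubated for 60 min at room temperature, and compounds were scored as agonists.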

Voltage-gated inwardly rectifying potassium channel KCNH2 (Homo sapiens), sequence (Q12809 whole entry, looked up): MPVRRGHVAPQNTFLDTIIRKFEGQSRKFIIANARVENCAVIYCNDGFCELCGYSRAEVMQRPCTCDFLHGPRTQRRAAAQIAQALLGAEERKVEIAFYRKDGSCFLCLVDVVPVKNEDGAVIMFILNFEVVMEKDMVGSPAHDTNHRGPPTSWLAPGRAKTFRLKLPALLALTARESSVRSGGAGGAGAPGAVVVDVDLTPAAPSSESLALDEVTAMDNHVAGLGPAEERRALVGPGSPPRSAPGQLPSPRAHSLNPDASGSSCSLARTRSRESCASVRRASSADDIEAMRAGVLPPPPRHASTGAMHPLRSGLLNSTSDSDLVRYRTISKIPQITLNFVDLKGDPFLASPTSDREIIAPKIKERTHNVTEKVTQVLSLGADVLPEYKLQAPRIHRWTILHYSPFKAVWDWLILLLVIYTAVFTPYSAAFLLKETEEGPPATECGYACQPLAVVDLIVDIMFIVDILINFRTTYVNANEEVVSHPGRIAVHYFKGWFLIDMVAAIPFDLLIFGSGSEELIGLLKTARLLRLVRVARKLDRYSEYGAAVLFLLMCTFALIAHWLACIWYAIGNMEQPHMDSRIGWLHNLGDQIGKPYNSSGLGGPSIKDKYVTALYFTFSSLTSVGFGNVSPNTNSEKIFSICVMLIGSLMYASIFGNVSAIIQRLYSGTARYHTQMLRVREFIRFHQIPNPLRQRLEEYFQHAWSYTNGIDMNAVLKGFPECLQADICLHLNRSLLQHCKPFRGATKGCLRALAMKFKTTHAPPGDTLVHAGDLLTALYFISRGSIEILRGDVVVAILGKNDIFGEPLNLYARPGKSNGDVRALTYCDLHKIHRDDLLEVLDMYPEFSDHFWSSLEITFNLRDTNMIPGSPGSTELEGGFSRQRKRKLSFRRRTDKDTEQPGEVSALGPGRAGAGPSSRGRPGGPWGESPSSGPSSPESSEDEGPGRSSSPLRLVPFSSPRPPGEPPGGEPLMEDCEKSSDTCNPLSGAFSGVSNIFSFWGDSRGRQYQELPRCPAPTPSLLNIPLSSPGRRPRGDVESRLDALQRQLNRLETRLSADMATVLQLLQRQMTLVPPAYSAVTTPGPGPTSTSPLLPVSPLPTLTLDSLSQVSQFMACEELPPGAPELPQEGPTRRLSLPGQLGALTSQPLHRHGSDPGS
Peroxisome proliferator-activated receptor alpha (Homo sapiens), sequence (Q07869 whole entry, looked up): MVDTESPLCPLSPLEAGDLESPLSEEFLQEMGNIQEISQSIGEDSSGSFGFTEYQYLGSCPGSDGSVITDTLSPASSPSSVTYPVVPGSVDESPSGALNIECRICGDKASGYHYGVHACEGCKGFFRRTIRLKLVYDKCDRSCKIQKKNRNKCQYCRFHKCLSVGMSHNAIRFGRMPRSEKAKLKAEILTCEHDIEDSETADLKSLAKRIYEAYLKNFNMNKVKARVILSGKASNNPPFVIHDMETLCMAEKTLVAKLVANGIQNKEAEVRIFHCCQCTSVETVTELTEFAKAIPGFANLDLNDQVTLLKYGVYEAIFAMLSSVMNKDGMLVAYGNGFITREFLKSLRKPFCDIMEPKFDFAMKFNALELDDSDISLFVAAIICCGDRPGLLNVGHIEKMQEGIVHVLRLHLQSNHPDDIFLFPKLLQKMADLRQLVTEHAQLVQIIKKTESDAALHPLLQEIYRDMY
Peroxisome proliferator-activated receptor delta (Homo sapiens), sequence (Q03181 whole entry, looked up): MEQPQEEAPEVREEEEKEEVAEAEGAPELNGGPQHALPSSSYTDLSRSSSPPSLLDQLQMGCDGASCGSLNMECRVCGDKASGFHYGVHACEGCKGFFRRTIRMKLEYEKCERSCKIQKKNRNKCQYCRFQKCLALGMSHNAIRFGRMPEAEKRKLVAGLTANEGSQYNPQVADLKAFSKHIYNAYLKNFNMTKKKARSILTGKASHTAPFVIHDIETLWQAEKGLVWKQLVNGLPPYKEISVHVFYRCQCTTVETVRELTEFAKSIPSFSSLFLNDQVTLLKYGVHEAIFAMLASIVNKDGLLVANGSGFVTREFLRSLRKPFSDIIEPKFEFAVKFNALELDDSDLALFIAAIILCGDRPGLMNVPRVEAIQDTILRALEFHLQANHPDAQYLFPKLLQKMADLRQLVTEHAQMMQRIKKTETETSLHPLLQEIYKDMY
Peroxisome proliferator-activated receptor gamma (Homo sapiens), sequence (P37231 whole entry, looked up): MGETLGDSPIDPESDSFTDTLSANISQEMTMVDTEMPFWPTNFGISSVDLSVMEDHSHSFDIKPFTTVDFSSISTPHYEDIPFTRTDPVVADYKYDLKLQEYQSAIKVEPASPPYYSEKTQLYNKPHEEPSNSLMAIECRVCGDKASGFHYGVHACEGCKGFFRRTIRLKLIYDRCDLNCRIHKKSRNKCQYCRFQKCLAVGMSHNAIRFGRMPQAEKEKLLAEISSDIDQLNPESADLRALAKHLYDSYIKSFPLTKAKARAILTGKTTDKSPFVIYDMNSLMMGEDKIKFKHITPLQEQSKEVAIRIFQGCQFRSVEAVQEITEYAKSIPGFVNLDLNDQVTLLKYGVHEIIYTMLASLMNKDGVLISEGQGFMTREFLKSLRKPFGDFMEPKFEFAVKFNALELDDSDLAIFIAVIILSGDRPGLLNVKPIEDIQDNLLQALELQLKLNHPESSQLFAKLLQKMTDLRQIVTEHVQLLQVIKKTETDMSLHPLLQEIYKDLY
Bile acid receptor (Homo sapiens), sequence (Q96RI1 whole entry, looked up): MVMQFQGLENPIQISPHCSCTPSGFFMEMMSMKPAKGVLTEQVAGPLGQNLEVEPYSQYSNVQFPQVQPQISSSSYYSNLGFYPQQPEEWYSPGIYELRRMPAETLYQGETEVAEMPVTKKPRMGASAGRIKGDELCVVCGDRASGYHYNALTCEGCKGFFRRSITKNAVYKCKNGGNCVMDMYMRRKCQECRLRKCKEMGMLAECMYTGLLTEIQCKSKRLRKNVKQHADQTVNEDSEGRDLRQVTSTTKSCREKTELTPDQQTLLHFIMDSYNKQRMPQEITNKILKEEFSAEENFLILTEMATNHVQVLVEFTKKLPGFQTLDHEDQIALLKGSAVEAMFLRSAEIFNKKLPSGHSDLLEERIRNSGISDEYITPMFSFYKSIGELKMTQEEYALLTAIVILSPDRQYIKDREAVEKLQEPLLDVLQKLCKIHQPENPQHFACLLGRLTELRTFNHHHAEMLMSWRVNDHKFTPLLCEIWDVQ
Retinoic acid receptor RXR-alpha (Homo sapiens), sequence (P19793 whole entry, looked up): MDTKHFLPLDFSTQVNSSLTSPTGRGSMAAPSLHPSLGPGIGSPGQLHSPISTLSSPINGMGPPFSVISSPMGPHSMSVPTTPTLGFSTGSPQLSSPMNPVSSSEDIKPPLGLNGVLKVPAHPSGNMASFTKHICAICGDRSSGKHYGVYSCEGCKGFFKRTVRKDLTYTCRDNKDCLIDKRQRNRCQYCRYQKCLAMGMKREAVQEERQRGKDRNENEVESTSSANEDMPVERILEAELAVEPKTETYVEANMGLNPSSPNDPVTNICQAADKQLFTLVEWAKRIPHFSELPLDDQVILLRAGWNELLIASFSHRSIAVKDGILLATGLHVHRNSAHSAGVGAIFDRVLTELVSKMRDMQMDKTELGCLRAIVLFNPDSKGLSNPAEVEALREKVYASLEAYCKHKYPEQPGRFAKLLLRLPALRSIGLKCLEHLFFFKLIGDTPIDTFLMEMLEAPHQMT
Thyroid hormone receptor beta (Homo sapiens), sequence (P10828 whole entry, looked up): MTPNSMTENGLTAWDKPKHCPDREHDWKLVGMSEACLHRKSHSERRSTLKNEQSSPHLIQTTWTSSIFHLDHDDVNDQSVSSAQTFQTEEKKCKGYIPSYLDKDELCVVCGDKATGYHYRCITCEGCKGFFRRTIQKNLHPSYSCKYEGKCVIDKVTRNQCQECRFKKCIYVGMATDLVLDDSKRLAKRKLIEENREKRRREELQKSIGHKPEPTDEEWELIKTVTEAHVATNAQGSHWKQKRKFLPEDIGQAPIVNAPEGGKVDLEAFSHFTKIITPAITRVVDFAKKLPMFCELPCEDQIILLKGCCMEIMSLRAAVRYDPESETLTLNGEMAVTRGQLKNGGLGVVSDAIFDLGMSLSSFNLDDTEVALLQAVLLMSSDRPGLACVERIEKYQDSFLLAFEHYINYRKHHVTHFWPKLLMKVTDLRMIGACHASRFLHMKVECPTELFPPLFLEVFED

Cc1ccc2ccccc2c1
inactive: Potency [1] > 92 µM | activity change, negative = cytotoxicity [2] -11.3% | Potency [3] | Potency [4] | Potency [5] | Potency [6] | outcome [7] | outcome [8] | Potency [10] | Potency [11] | Potency [12] | Potency [13] | activation [14] 1.58%
14.3%: max response [9]

C=C(C)C#N
inactive: Potency [1] > 92 µM | Potency [3] | Potency [4] | caspase-3 activation [15] -1.66% | Potency [5] | Potency [6] | outcome [7] | Potency [12] | activation [14] -0.895% and 0.596%

c1ccc(OP(Oc2ccccc2)Oc2ccccc2)cc1
inactive: Potency [1] > 92 µM | activity change, negative = cytotoxicity [2] 7% | Potency [4] | caspase-3 activation [15] 0.755% | Potency [6] | Potency [16] | Potency [17] | Potency [11] | Potency [12] | activity change % (negative = inhibition) [18] 5.76% | Potency [13] | Potency [19] | max response [20] -2.33% and -1.84%

C=CC(C)=O
inactive: Potency [1] > 92 µM | Potency [3] | Potency [4] | caspase-3 activation [15] 0.266% | Potency [5] | Potency [16] | outcome [7] | Potency [10] | Potency [12] | Potency [13]
6.99%: max response [9]

CCCCOCCOP(=O)(OCCOCCCC)OCCOCCCC
25%: max response [9]
inactive: Potency [1] > 92 µM | activity change, negative = cytotoxicity [2] -4.02% | Potency [3] | Potency [17] | outcome [8] | Potency [10] | Potency [11] | Potency [12] | activity change % (negative = inhibition) [18] -2.2% and -9.56% | Potency [19] | max response [20] 5.47% and -1.69%

O=[N+]([O-])c1cccc2ccccc12
inactive: Potency [1] > 92 µM | activity change, negative = cytotoxicity [2] 3.57% | Potency [3] | Potency [6] | Potency [17] | outcome [8] | Potency [10] | Potency [11] | Potency [12] | activity change % (negative = inhibition) [18] 7.72% and 4.17% | Potency [13] | Potency [19] | max response [20] -0.448% and 0.96%
-7.08% and 18.1%: max response [9]

OCC1CO1 (centres undefined)
-3.17% and 28.4%: max response [9]
inactive: Potency [1] > 92 µM | Potency [4] | Potency [5] | outcome [7] | outcome [8] | Potency [10] | Potency [11] | Potency [12] | activity change % (negative = inhibition) [18] -4.57% and 15.9% | Potency [13] | activation [14] -0.664% and -1.74% | max response [20] -0.572% and -0.317%

CCOc1ccc(N)cc1
inactive: Potency [1] > 92 µM | Potency [3] | caspase-3 activation [15] 6.79% | Potency [5] | Potency [16] | Potency [17] | outcome [7] | outcome [8] | Potency [12] | activity change % (negative = inhibition) [18] -6.64% | Potency [13] | Potency [19] | activation [14] 1.6%
